High-throughput results (PubChem)
Tg IFNy HTS: blocks Toxoplasma gondii growth in the presence of IFN-gamma. activity change, negative = inhibition, % (concentration not given with the values). 69,000 compounds, 3.8% hits. Toxoplasma gondii growth in IFN-gamma-treated host cells; stronger effect = lower value; in the data active = activity change below about -70%, passing the limit was not always enough;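 note: host cells are HeLa cells infected with Toxoplasma gondii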
An asterisk follows results filed as active; ! = a repeat was not active. This excerpt belongs to a sample that is enriched for hits.

Cc1ccc(-c2nc(Cn3nnc(C(=O)NCCc4ccccc4)c3C)c(C)o2)cc1 was read as Tg IFNy HTS -49.
`CCN1CC2(CCOCC2)c2cc(NC(=O)c3ccsc3)ccc21` gave Tg IFNy HTS 158.
`Cc1cccc(-c2nc(Cn3nnc(C(=O)NCc4ccc(Br)cc4)c3C)c(C)o2)c1` gave Tg IFNy HTS -32.
Screening COC(=O)Nc1ccc(S(=O)(=O)N2CCCCC2)cc1 returned Tg IFNy HTS 25.
For CCS(=O)(=O)N1CCCC(c2nc(C)ncc2-c2cc(C)no2)C1 (stereo not given) the results were Tg IFNy HTS 21.
`CN(Cc1cc(-c2ccncc2)no1)Cc1ccc(Cl)cc1F` gave Tg IFNy HTS -90*.
Screening COCCO[C@@H]1CCN(c2ncccn2)[C@H]1Cc1cnn(C)c1 returned Tg IFNy HTS 1.
For COc1cccc(-c2nn(-c3ccccc3)cc2CN2CCC(CN3CCOCC3)CC2)c1 the results were Tg IFNy HTS -10.
Screening CCS(=O)(=O)N1CCC(O)(CN2CC3(CCCCC3)CC2=O)CC1 returned Tg IFNy HTS 66.
`CC(C)CNC(=O)C1Cn2ccnc2C2(CCN(C(=O)C3CCOCC3)CC2)O1` (stereo not given) gave Tg IFNy HTS 13.
Screening Cc1nc(-c2ccc3c(c2)OCO3)cc(C(C)C)n1 returned Tg IFNy HTS -72*.
Screening CN1CCN(c2nccc(CN3CC4CCCC(O)(c5ccc(F)cc5)C4C3)n2)CC1 (stereo not given) returned Tg IFNy HTS -60.
Screening CC(C)n1cnnc1CN(C)C(=O)C(O)c1ccc(C(F)(F)F)cc1 (stereo not given) returned Tg IFNy HTS -2.
For O=C(Cn1ncc2c(N3CCCCC3)ncnc21)N1CCCC1 the results were Tg IFNy HTS 309.
C=CCn1c(-c2c(-c3ccccc3)ncn2CCc2cnc[nH]2)nc2ccccc21 was read as Tg IFNy HTS -3.
CCOC(=O)C1CCCN(C(=O)c2nc(-c3ccc(Cl)cc3)n3c2CCCCC3)C1 (stereo not given) was read as Tg IFNy HTS 99.
For Cc1cc(C)n(C)c(=O)c1C(=O)NCCc1cc(N2CCOCC2)nc(N2CCCC2)n1 the results were Tg IFNy HTS 5.
`Cc1cccc(Nc2nc(C(=O)Nc3cccc(C)c3C)nc3ccccc23)c1` gave Tg IFNy HTS -40.
For CCc1ccc(-c2nccn2CCCN2CCCC(O)C2)nc1 (stereo not given) the results were Tg IFNy HTS 13.
CC(C)OC(=O)OCOP(=O)(CO[C@H](C)Cn1cnc2c(N)ncnc21)OCOC(=O)OC(C)C was read as Tg IFNy HTS -78*.
For COc1ccccc1NC(=O)c1ccc2nsnc2c1 the results were Tg IFNy HTS 70.
Screening CCCn1ccnc1-c1c(-c2ccccc2)ncn1Cc1c(C)noc1C returned Tg IFNy HTS 2.
COc1nn(CC(=O)Nc2nc3c(s2)CCCCCC3)c(=O)c2ccccc12 was read as Tg IFNy HTS -86*.
`C[C@@H]1CN([C@@H](C)CO)C(=O)CCCn2nncc2CO[C@@H]1CN(C)Cc1cccc(C(F)(F)F)c1` gave Tg IFNy HTS 27.
`CC(=O)NC1(c2ccc(F)cc2)CCN(Cc2ccc(N3CCCC3)c(F)c2)CC1` gave Tg IFNy HTS -20.
For CCNC(=O)C1(Cc2ccc(-c3ccccc3F)cc2)CCN(Cc2cccnc2)CC1 the results were Tg IFNy HTS -51.
O=C(NCCc1csc2c1CCCC2)c1cn(CC2CCCNC2)nn1 (stereo not given) was read as Tg IFNy HTS -78*.
Cc1cccc(NC(=O)C(=O)NCCc2csc(-c3cccc(F)c3)n2)c1 was read as Tg IFNy HTS -87*.
`Cc1ccc(CN2CCC3(CC2)CC(OCc2ccncc2)CO3)cc1` (stereo not given) gave Tg IFNy HTS -5.
CSc1cccc(NC(=O)N2CCC3(CC2)Nc2ccccc2-n2cccc23)c1 was read as Tg IFNy HTS 486.
Screening CSc1ncc2c(n1)-c1c(SC)sc(C(=O)Nc3ccc(Cl)cc3)c1CC2 returned Tg IFNy HTS -85*.
`CCc1nc(C)sc1Cn1cnc(-c2ccccc2)c1-c1ccc(CO)o1` gave Tg IFNy HTS 1.
Screening O=C(COc1ccc(F)cc1)NCCc1csc(-c2cccc(F)c2)n1 returned Tg IFNy HTS -49.
`Cc1[nH]nc2ccc(-c3cncc(OC[C@@H](N)Cc4ccccc4)c3)cc12` gave Tg IFNy HTS -78*.
Screening COCCN1C(=O)CCC2C1CCN2C(=O)c1ccc2[nH]ccc2c1 (stereo not given) returned Tg IFNy HTS 0.
O=C(c1cc2cccnc2n(Cc2ccccc2)c1=O)N1CCN(Cc2ccccc2)CC1 was read as Tg IFNy HTS 9.
For CCc1nc(OCC(=O)Nc2c(C)cccc2CC)c2ccccc2n1 the results were Tg IFNy HTS -7.
For Cc1[nH]c2ccccc2c1C(=O)C(=O)NC1CC(=O)N(c2ccc3c(c2)OCCO3)C1 (stereo not given) the results were Tg IFNy HTS -1.
Cn1nc(C(C)(C)C)cc1C(=O)Nc1c(-c2ccccc2)c(C(F)(F)F)nn1C was read as Tg IFNy HTS -95*.
Screening COc1ccc(CNC(=O)c2c(O)c3cccnc3[nH]c2=O)cc1OC returned Tg IFNy HTS 117.
`FC(F)(F)c1cccc(NC(=S)Nc2csc(C(F)(F)F)c2-c2ccccc2)c1` gave Tg IFNy HTS -97*.
For COc1ccc(OCC(=O)Nn2cnnc2)cc1 the results were Tg IFNy HTS 15.
For CCOC(=O)C1CCN(C(=O)C2=C(C)C(=O)OC23CCN(C(C)=O)CC3)CC1 the results were Tg IFNy HTS -21.
For CCN(Cc1ccccc1)C(=O)C1CCC2(CC1)N=C(C)N(CC1CC1)C2=O (stereo not given) the results were Tg IFNy HTS -6.
For Cc1cc(C)c(-c2cnc(-n3cnnc3)c(C)c2)c(C)c1 the results were Tg IFNy HTS -78*.
Cc1nnsc1C(=O)Nc1ccc(-n2nc(C(F)(F)F)cc2C(F)(F)F)cc1 was read as Tg IFNy HTS -81*.
Screening COc1ccc(OCc2nn3c(-c4cccs4)nnc3s2)cc1 returned Tg IFNy HTS -69.
Screening CC(=O)N1CCC2(CCCN2)CC1 returned Tg IFNy HTS -35.
`COc1ccccc1C(=O)Nc1ccc(-c2nc(Cn3cccn3)c(C)o2)cc1` gave Tg IFNy HTS -25.
`O=C(NCCc1ccccc1)c1ccc(OC2CCN(C(=O)c3cncs3)CC2)cc1` gave Tg IFNy HTS -25.
Screening Cc1cc(C2CCCN2C(=O)c2cc(C(F)(F)F)nn2C)no1 (stereo not given) returned Tg IFNy HTS -45.
`Cc1c(C(=O)N2CCc3ccccc3C2)oc2ccc3c(c12)C(=O)CC1(CCCCC1)O3` gave Tg IFNy HTS -22.
Screening Cc1nc(CCNC(=O)[C@H]2CCCN2S(=O)(=O)c2ccccc2)cs1 returned Tg IFNy HTS -9.
COc1ccc([C@H]2CC=CC[C@@H](C)Oc3ccccc3C(=O)N(C)[C@H](Cc3ccccc3)C(=O)N2)c(OC)c1 (mixture of isomers) was read as Tg IFNy HTS -79*.
CCOc1ccc(C2c3[nH]c4ccccc4c3CCN2C(=O)c2ccc(OC)c(OC)c2)cc1 (stereo not given) was read as Tg IFNy HTS inactive.
Screening Cc1ncc(NC(=O)c2ccc(CN3CCN(C)CC3)c(C(F)(F)F)c2)cc1Nc1nccc(-c2cccnc2)n1 returned Tg IFNy HTS -23.
Screening CSc1cccc(NC(=S)NCc2ccc(F)cc2)c1 returned Tg IFNy HTS 61.
